# Results published in PubChem BioAssay AID504727 (Broad Institute, 2011).
# Unmarked numbers belong to inactive results. Activity calls are given as the source filed them.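 Rule for the calls: active = fitted half-maximal concentration AC50 at or below ten times the highest valid tested dose, with signal falling as DNA is displaced (actives reach about 34 µM in these data); inconclusive = flat fit at moderate signal loss, or poor fit quality; inactive = the rest, including signal rising instead of falling.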
# Assay: DNA intercalators displacing acridine orange, dose response, artefact control for KSHV LANA DNA-binding inhibitor project, biochemical, fluorescence polarization, cherry-picked samples, set 2 (AID 504727);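 for activity change, negative = DNA displacement: 0% = median of neutral control wells and -100% = mitoxantrone positive control wells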
# Conditions: AC50: Acridine orange-DNA displacement; series mostly up to 35 µM; activity change, negative = DNA displacement: at the top concentration
Compound,"activity change, negative = DNA displacement",AC50
Cc1ccc(CSc2ncnc3onc(C)c23)cc1,2.23%,
O=C(OCCN1C(=O)c2cccc3c(N4CCOCC4)ccc(c23)C1=O)c1ccc(Cl)cc1Cl,,5.25 µM (active)
NNc1nc2sc3c(c2c(=O)n1C1CCCCC1)CCN(Cc1ccccc1)C3,3.94%,
O=S(=O)(O)c1cc(O)c(N=Nc2ccc(O)cc2O)c2ccccc12,4.5%,
COC(=O)c1ccccc1NC(=O)CCS(=O)(=O)c1ccc(Br)cc1,1.54%,
O=C1CCCC2=C1C(c1ccc(O)c(O)c1)Nc1ccc3ncccc3c12 (stereo not drawn),1.66%,
COc1ccccc1C(=O)NCC(=O)OCC(=O)N(CC(C)C)c1c(N)n(Cc2ccccc2)c(=O)[nH]c1=O,5.67%,
O=C1/C(=C/c2ccco2)Oc2c1ccc(O)c2CN1CCCCC1,,18.9 µM (active)
COc1cc2c(cc1OC)CN(C(=O)c1ccc(S(=O)(=O)N3CCCC3)cc1)CC2,5.19%,
C=CC[C@@H](CC(=O)N(CCO)Cc1ccccc1)C(=O)NC[C@H](OC(=O)[C@@H](CC=C)CC(=O)OC(C)(C)C)c1ccccc1,-0.711%,
COC(=O)c1ccccc1OCC(=O)N1CCN(c2ccc(Cl)cc2)CC1,6.05%,
CCCOc1ccc(C=Nc2ccc(OC)c(S(=O)(=O)N3CCOCC3)c2)c(O)c1,-0.786%,
Cc1nnc(NC(=O)CN2C(=O)NC3(CCCC3)C2=O)s1,2.88%,
O=C(NC1CCCCC1)c1cc([N+](=O)[O-])ccc1N1CCOCC1,-1.73%,
Cc1ccc(C(=O)CCC(=O)Nc2ncccc2C)cc1,10.4%,
CCc1ccc[n+](-c2[nH]c(=O)sc2/C=N/NC([S-])=Nc2ccccc2)c1,,14.8 µM (active)
COc1cc(C(=O)O)cc(NC(=O)c2ccco2)c1OC,-3.79%,
O=C(O)C1Nc2ccc(Br)cc2C2C=CCC12 (stereo not drawn),1.26%,
CSc1n[nH]c(=O)n1-c1cccc(Cl)c1,4.23%,

Compound,"activity change, negative = DNA displacement",AC50
Cc1c(NC(=O)CCC2CCCCC2)cc(C(=O)N2CCOCC2)cc1[N+](=O)[O-],-1.94%,
O=S(=O)(O)c1cc(O)c2cc(Nc3ccccc3)ccc2c1,6.99%,
O=C1CC(=O)N(Cc2ccco2)C(=O)N1,8.41%,
CCCN(CCC)S(=O)(=O)c1ccc(C(=O)OCCN2C(=O)c3cccc4c(N5CCOCC5)ccc(c34)C2=O)cc1,,6.89 µM (active)
COc1ccc(NC(=O)CO/N=C2/CCCc3nonc32)c(OC)c1,-0.363%,
COc1cccc(NC(=O)CN(C)C(=O)c2cc3ccccc3cc2OC)c1,4.45%,
COC(=O)c1ccc(OCC(O)CN2CCC(C)CC2)cc1 (stereo not drawn),-2.58%,
CCN(C(=O)COC(=O)CNS(=O)(=O)c1ccc(SC)c([N+](=O)[O-])c1)C1CCCCC1,0.584%,
CCn1nc(-c2ccccc2)c2nc3ccccc3nc21,,24.2 µM (active)
CCc1nnc(NC(=O)c2cccc(S(=O)(=O)N(C)c3ccccc3)c2)s1,-0.138%,
O=C(OCc1ccccc1)N1C=CC2CC1c1c(Cl)cccc12 (stereo not drawn),2.87%,
CCNC(=O)COC(=O)c1cccc(Br)c1,0.49%,
Cc1ccc(C)c(N2CCN(C(=O)c3cc4ccccn4n3)CC2)c1,-11.2%,
Cc1cc(N)ccc1N=Nc1c(C)n(C)n(-c2ccccc2)c1=O,3.39%,
FC(F)(F)c1nnc(-c2ccccc2)nc1N1CCCC1,2.74%,
CCOc1ccc(Nc2ccc(N)c(S(=O)(=O)O)c2)cc1,3.32%,
CC(=O)OCCCn1c(C)[n+](C)c2cc(Cl)c(Cl)cc21,4.62%,
O=C(O)CN1C(=O)/C(=C\c2cc(Br)ccc2OCc2ccc([N+](=O)[O-])cc2)SC1=S,5.9%,
CCOc1ccc(/C=C2\CCCc3c2nc2ccccc2c3C(=O)O)cc1OC,,1.73 µM (active)
